# High-throughput results deposited in PubChem by National Center for Advancing Translational Sciences (NCATS).
# This is a sample that favours compounds with a hit; in the whole collection about 5.7% have one here.
# Gal4-VP16 FLuc: inhibits Gal4-VP16 luciferase reporter, ROR gamma counter-screen. 3.5% of 310,000 active. Drosophila S2 Gal4-VP16 UAS-luciferase, luminescence, 20 h. Potency, µM (series often up to 53.6 µM), for inactives: at the highest dose activity, negative = inhibition, hits mostly inhibitors;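 further: Gal4-VP16 expression switched on by copper sulfate through the metallothionein promoter; nearly all actives have a fitted effect of over 50% in size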
# NPSR antag: neuropeptide S receptor (human) antagonism, cAMP. Potency, µM (series often up to 38.3 µM), for the others: at the highest dose activity change, negative = inhibition, actives largely listed as inhibitors. AID 1461. 1% of 220,000 active. CHO-NPSR cells, cAMP TR-FRET, antagonist mode; further: nearly all actives have a fitted effect of over 50% in size
# B2AR arrestin: agonists driving beta-arrestin recruitment to human beta2-adrenergic receptor; Potency, µM (titrated, usually from 46.1 µM), without a hit: at the top dose activation, most hits filed as activators; 0.02% of 330,000 active; beta-arrestin recruitment to beta2AR, cell-based reporter;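 further: 0% = DMSO controls and full agonism = EC100 isoproterenol or metaproterenol; nearly all actives have a fitted effect of over 65% in size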
# RORgamma inh: ROR gamma (mouse) transcription inhibition. P51450. Drosophila S2 Gal4-RORgamma UAS-luciferase reporter, 20 h. Potency, µM (top dose mostly 53.6 µM), without a hit: at the top dose activity change, negative = inhibition, actives largely listed as inhibitors. 5.4% of 310,000 active. AID 2551; further: nearly all actives have a fitted effect of over 60% in size
# Target sequence (P51450 whole entry, looked up, the tested form may be a part): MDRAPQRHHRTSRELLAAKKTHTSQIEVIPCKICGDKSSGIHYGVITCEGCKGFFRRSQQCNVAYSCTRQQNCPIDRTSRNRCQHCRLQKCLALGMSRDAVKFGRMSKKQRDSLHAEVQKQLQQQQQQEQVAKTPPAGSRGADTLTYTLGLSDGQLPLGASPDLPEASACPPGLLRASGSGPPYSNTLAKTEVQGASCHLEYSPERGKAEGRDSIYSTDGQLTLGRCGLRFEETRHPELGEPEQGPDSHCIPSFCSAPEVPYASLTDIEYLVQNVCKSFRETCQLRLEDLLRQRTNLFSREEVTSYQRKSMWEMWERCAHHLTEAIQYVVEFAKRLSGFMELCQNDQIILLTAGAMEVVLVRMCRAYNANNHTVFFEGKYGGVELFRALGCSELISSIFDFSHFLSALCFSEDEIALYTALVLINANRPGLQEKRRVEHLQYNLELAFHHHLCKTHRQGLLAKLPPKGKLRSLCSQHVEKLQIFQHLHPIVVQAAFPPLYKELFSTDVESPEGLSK
#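 Luciferase reporter read in Schneider cells carrying Gal4-RORγ (mouse) and UAS-Photinus luciferase; cells given compound 1 h before 700 uM copper sulfate induction, then incubated 20 h at ambient temperature.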
# Numbers without * were called inactive; u = inconclusive; x = no result given; [ ] = another dose, or the depositor's remark. The call rests on the fitted dose curve; in most records, active means well fitted curve in the direction sought with a large enough effect; inconclusive means small, poorly fitted or top-dose-only effect, or another doubt; inactive means no such curve, though single readings can be large; an effect the other way counts as inactive or inconclusive. Unless noted, on the % scale 0 is the no-effect control and ±100 the full control effect; potency means the concentration at half of the fitted maximal effect.
SMILES,Gal4-VP16 FLuc,NPSR antag,B2AR arrestin,RORgamma inh
Cn1cccc1C(=O)N1CCC[C@@]2(CCN(C(=O)Nc3cccc(F)c3)C2)C1,-4.0%,x,x,0.5%
CCCCCC(=O)NNC1=NCC(Cc2ccccc2)S1 (stereo unspecified),u,13.3%,0.2%,1.41µM*
O=C(NCCN1CCOCC1)C1CCN(c2ncnc3c2sc2cccc(F)c23)CC1,14.1µM*,17.7%[46.1 µM],0.1%,1.8%
C=CCNC(=S)NNC(=O)COc1ccc(Br)cc1,3.55µM*,6.7%,6.7%,5.01µM*
COC(=O)c1sccc1NC(=S)Nc1ccc(F)cc1,u,3.4%,-0.4%,12.6µM*
CC1=C(C(=O)OC(C)C)C(c2cccs2)NC(=S)N1 (stereo unspecified),u,7.4%,0.1%,12.6µM*
CC(C)(C)c1ccc(C(=O)N2CCCN(C(=O)c3ccc(C(C)(C)C)cc3)CC2)cc1,-4.1%,-50.5%,-0.8%,u
CC(C)Oc1ccc(CNC(=S)Nc2ccccc2)cc1Cl,11.2µM*,x,-0.2%,11.2µM*
O=[N+]([O-])c1cc2c(cc1/C=N/n1c(-c3ccccc3)n[nH]c1=S)OCO2,u,u,-0.4%,5.62µM*
Cc1ccc(-c2c(C3C4C=CCC(C)C4C(=O)N3Cc3ccccc3)ccc3ccccc23)cc1 (stereo unspecified),7.3%,x,x,32.0%
C/C=C1\COC(C(=O)NCc2cccc(OC)c2OC)(C(F)(F)F)C=C1C=C(C)C (stereo unspecified),-2.4%,x,x,16.4%
CN1CCN(C(=S)NC(=O)c2ccc(-c3ccccc3)cc2)CC1,0.562µM*,-10.0%,0.1%,0.0891µM*
COc1ccc(-c2nc3ccccc3c(=O)n2CCOc2cc(C)ccc2C)cc1,3.2%,-6.7%,-0.4%,3.9%
Cc1sc2nc(CSc3ncn[nH]3)[nH]c(=O)c2c1C,0.7%,6.3%,3.0%,0.4%
CCC(C)C(NC(=O)C1CCC(C)CC1)C(=O)NCc1ccccn1 (stereo unspecified),10.4%,-2.6%[46.1 µM],-0.7%,-2.6%
CCCCN1CNC(=S)N(c2ccccc2OCC)C1,14.1µM*,-10.4%[46.1 µM],0.0%,11.2µM*
COc1cc(CNCCNC(=O)c2nonc2N)ccc1OCc1ccc(Cl)cc1,u,-21.7%,-0.1%,u
COc1cc2ccccc2cc1C(=O)OCc1nc2ccsc2c(=O)[nH]1,x,x,-0.1%,x
NS(=O)(=O)c1ccc(CCNC(=O)c2cc(-c3ccc(Br)cc3)nc3ccccc23)cc1,u,-33.9%,-0.1%,3.55µM*
CC(=O)NCCNc1nc(-c2ccccc2Cl)nc2ccccc12,8.0%,x,x,-14.5%
COC(=O)/C=C1/S/C(=N/NC(=O)c2ccc(OC)cc2)NC1=O,u,x,0.5%,14.1µM*
Nc1nonc1-n1nnc(C(=O)N/N=C/C=C/c2ccccc2)c1CSC1=NCCS1,3.16µM*,u,0.1%,1.41µM*
COc1ccc(-c2ccc(C#N)c(SCC(=O)Nc3sc4c(c3C#N)CCC4)n2)cc1,-8.7%,-20.4%[46.1 µM],-0.6%,-0.7%
NC(=O)NC(CC(=O)NNC(=O)c1cccs1)c1ccc(Cl)cc1 (stereo unspecified),x,x,-0.3%,x
CCOC(=O)Cc1csc(NC(=O)CN2CCCCC2)n1,-1.9%,x,-0.6%,24.9%
SMILES,Gal4-VP16 FLuc,NPSR antag,B2AR arrestin,RORgamma inh
Cc1ccc(C)c(S(=O)(=O)N/N=C2/CCCc3ccccc32)c1,12.6%,u,0.0%,5.3%
CC1=CC(=O)C=C(C)C1=NOC(=O)c1cccc([N+](=O)[O-])c1,u,-18.5%[46.1 µM],-0.1%,11.2µM*
COC(=O)N/N=C/c1ccccc1OCCOc1ccc(OC)cc1,-12.2%,-0.7%,-0.9%,24.1%
Cc1ccccc1-c1cncnc1Nc1ccccc1,4.5%,x,x,-34.7%
Cc1cc(C)nc(N/N=C/c2cc(C)n(CC(F)(F)F)c2C)n1,u,-16.3%,0.1%,8.91µM*
COc1ccc(C(C)C(=O)c2ccc(O)cc2O)cc1 (stereo unspecified),u,x,x,-0.6%
COC(=O)c1sccc1NC(=O)c1ccc2c(c1)OCO2,0.1%,-9.7%[46.1 µM],0.0%,3.0%
CC(N)(Cc1ccc(O)c(O)c1)C(=O)O (stereo unspecified),x,-14.0%[46.1 µM],x,x
CCOC(=O)OCC1C=C[C@H](c2cc(-c3ccccc3)ccc2O)C(c2ccc(C(C)=O)cc2)O1 (stereo partly specified),-2.1%[10 µM],x,x,22.6%[10 µM]
FC(F)(F)c1cccc(-c2ccc(/C=N/Nc3nncc(-c4ccccc4)n3)o2)c1,-1.3%,-18.6%,-0.7%,-4.6%
Cn1c2c(c(=O)[nH]c1=O)C(c1cccc(O)c1)C1=C(N2)c2ccccc2C1=O (stereo unspecified),-16.6%,-38.6%,-0.6%,-38.8%
Cc1ccc(C(=O)NC(=S)N2CCCC2)cc1,5.01µM*,x,13.2%,0.891µM*
Cc1cccc(CCNC(=O)c2cccc(N3CCCC3=O)c2)c1,-14.5%,x,0.4%,10µM*
N=C1S/C(=C\c2ccco2)C(=O)N1c1nccs1,0.224µM*,6.31µM*,5.7%,0.0178µM*
CSCC[C@H](NC(=O)[C@@H]1CCCN1C(=O)CNC(=O)[C@H](CCCCN)NC(=O)[C@H](Cc1cnc[nH]1)NC(=O)[C@H](CO)NC(=O)[C@H](CC(C)C)NC(=O)[C@H](CCCN=C(N)N)NC(=O)[C@@H]1CCCN1C(=O)[C@H](CCCN=C(N)N)NC(=O)[C@@H]1CCC(=O)N1)C(=O)N1CCC[C@H]1C(=O)N[C@@H](Cc1ccccc1)C(=O)O,-10.5%,x,x,-3.6%
CCCCN1C(=O)C(=O)NC[C@@H]1C(C)CC (stereo partly specified),-7.8%,17.5%,-0.7%,27.5%
S=c1[nH]nc(-c2cc3c(s2)-c2ccccc2CC3)o1,10µM*,10µM*,-0.3%,5.01µM*
COc1c(Cl)cc(Cl)cc1/C=N/NC(=O)c1nnn(-c2nonc2N)c1CN1CCC(C)CC1,-2.6%,x,-0.3%,-25.8%
S=C(Nc1cccc(Cl)c1)N1CCN(c2ccccn2)CC1,12.6µM*,x,-0.6%,11.2µM*
c1ccc(C(Cc2nc(-c3ccncc3)no2)c2ccccc2)cc1,10µM*,-24.9%[46.1 µM],0.0%,u
O=C(Nc1nccs1)c1sc2cc(Cl)ccc2c1Cl,2.82µM*,-5.5%[46.1 µM],-0.3%,0.501µM*
COc1cc(OC)c(C(=O)Nc2cccc(C(C)=O)c2)cc1OC,0.5%,-9.5%[46.1 µM],-0.1%,15.6%
CCc1cc2ccccc2nc1SCC(=O)Nc1cc(C)on1,-8.7%,-4.0%[46.1 µM],-0.5%,-23.6%
FC(F)(F)c1cc(-c2ccccc2)nc(N2CCOCC2)n1,-2.2%,u,0.1%,0.794µM*
Cc1nc(NC(=S)NC(=O)COc2ccccc2Cl)ccc1Br,7.08µM*,27.2%,0.5%,7.08µM*
SMILES,Gal4-VP16 FLuc,NPSR antag,B2AR arrestin,RORgamma inh
CC(C)(C)NC[C@@H](O)COc1nsnc1N1CCOCC1,1.5%,x,x,-13.2%
S=C(NCc1ccc2c(c1)OCO2)NC1CC1,u,7.1%,-0.1%,12.6µM*
O=C(Cc1ccccc1)Nc1cccc(C(=O)O)c1O,10µM*,-0.5%,-0.1%,-31.4%
CCC(C)c1ccc(OCC(=O)NNC(=O)C2CCCCC2)cc1 (stereo unspecified),-2.9%,x,-0.5%,16.5%
CNC(=O)NC1CCCc2ccccc21 (stereo unspecified),0.9%,-7.1%[46.1 µM],0.2%,u
CCN(CC)c1ccc(C(=S)NC2CCCCC2)cc1,14.1µM*,-45.1%,0.0%,8.91µM*
CCC(=O)N1CCN(c2nc3ccccc3s2)CC1,6.6%,-0.9%[46.1 µM],0.0%,u
Cn1nnc(NC(=S)NC(=O)Cc2ccccc2)n1,11.2µM*,12.0%,0.1%,1.41µM*
COc1ccc(/C=C2\CC/C(=C\c3ccc(OC)c(OC)c3)C2=O)cc1OC,15.8µM*,-17.8%,0.6%,2.24µM*
CCOC(=O)CSc1nc2ccccc2c(=O)n1NC(=O)c1ccccc1,-3.4%,5.3%[46.1 µM],0.4%,-22.1%
O=C(Nc1nncs1)C(Sc1ccccc1)c1ccccc1 (stereo unspecified),-24.3%,1.8%,-0.2%,11.2µM*
COc1ccc(NCC(=O)N/N=C/C=C\c2ccccc2)cc1,12.6µM*,-13.4%,-2.0%,11.2µM*
Oc1ccccc1-c1n[nH]c(=S)n1Cc1ccco1,6.0%,-6.4%[46.1 µM],-0.5%,-35.7%
